Drawing on PubChem BioAssay (EPA / NIEHS), this text covers outcome and AC50 for 39 molecules.

As a reminder, the AC50 is the midpoint of the concentration-response curve, whichever way the signal moves.

More than one record can exist for a structure, and the calls need not agree. Active and inactive are the calls of the source. How the source made its calls: active means hit-call score of the fitted dose curve at least 0.9, where 1 is the maximum; inactive means score below 0.9.

Sequence of Paired box protein Pax-6 (Homo sapiens) (P26367 whole entry, looked up): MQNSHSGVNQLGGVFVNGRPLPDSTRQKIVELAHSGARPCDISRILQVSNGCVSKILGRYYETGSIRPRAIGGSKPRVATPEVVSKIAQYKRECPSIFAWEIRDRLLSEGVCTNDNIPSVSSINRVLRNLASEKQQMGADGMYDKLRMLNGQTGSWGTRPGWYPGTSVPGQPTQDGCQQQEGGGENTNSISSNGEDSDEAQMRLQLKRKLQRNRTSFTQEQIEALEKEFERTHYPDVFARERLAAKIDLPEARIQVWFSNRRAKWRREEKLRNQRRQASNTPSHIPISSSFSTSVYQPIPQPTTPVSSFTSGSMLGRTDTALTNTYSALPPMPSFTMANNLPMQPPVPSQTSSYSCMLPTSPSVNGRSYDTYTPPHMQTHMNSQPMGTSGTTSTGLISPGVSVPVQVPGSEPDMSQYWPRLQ

For this assay, the target named is Paired box protein Pax-6 (Homo sapiens) (UniProt P26367). As to the kind of experiment: ATG_Pax6_CIS: Attagene CIS-FACTORIAL HepG2 Assay for human Paired Box 6 (PAX6) (AID 2282956). Particulars: HepG2 CIS-FACTORIAL PAX6 reporter transcription, RNA readout; actives raise or lower the signal. On the procedure:
ATG_CIS is a cell-based, multiplexed-readout assay that uses HepG2, a human liver cell line, with measurements taken at 24 hours after chemical dosing in a 24-well plate.ATG_Pax6_CIS is one of 52 assay component(s) measured or calculated from the ATG_CIS assay. It is designed to make measurements of mRNA induction, a form of inducible reporter, as detected with fluorescence intensity signals by Reverse transcription polymerase chain reaction (RT-PCR) and Capillary electrophoresis technology.Data from the assay component ATG_Pax6_CIS was analyzed into 1 assay endpoint. This assay endpoint, ATG_Pax6_CIS, was analyzed with bidirectional fitting relative to DMSO as the negative control and baseline of activity. Using a type of inducible reporter, measures of mRNA for gain or loss-of-signal activity can be used to understand the reporter gene at the transcription factor-level as they relate to the gene PAX6. Furthermore, this assay endpoint can be referred to as a primary readout, because this assay has produced multiple assay endpoints where this one serves a reporter gene function. To generalize the intended target to other relatable targets, this assay endpoint is annotated to the dna binding intended target family, where the subfamily is paired box protein.
Human liver HepG2 cells are transiently transfected with multiple reporter transcription units (MRTUs) in 6-well plates using FuGene 6 reagent (Roche; 3 ml FuGene/1 mg DNA). The MRTU constructs are regulated by a cis-regulating element (promoter). […] A major difference between the CIS and TRANS system is that in CIS activities of endogenous TFs are measured, whereas the TRANS assay evaluates changes in activities of exogenous, chimeric NR-Gal4 proteins. […] At the end of 24 hour incubation, total RNA was isolated using TriZol reagent (Invitrogen). The isolated RNA is then reverse-transcribed using oligo(dT) primer and Mo-MLV reverse transcriptase (Invitrogen) with DNAse I (Ambion) treatment for 30 min. The one-tenth of the produced cDNA was amplified by PCR using Taq DNA polymerase (Invitrogen) and two reporter sequence-specific primers. The PCR products were fluorescently labeled by primer extension with 6-arboxyfluorescein (6-FAM) 5'-labeled reporter sequence-specific primer (2 min at 95 C, 20 s at 68 C and 10 min at 72 C) and these products were digested with 5U of HpaI (New England Biolabs) for 2h at 37 C. The fragments were purified using Qiaquick PCR columns (Qiagen), analyzed on an ABI 3130xL genetic analyzer (Applied Biosystems) with peak positions identified by using a set of X-rhodamine (ROX)-labeled MapMarker1000 molecular weight standards (BioVentures). The raw capillary electrophoresis data was processed using Attagraph software (Attagene).
As for `CNC(=O)ON=C(C)SC`, the outcome was inactive. `CCC(CC)Nc1c([N+](=O)[O-])cc(C)c(C)c1[N+](=O)[O-]`: the molecule was classed as inactive. As for `CCCOc1nn(C(=O)NS(=O)(=O)c2ccccc2C(=O)OC)c(=O)n1C`, the molecule was classed as inactive. Same read-out and setting: the entry for `N#CSCSC#N` is “inactive”. Same read-out and setting: the entry for `CCNc1nc(Cl)nc(NC(C)(C)C#N)n1` is “inactive”. Still for that read-out and setting: under `CSc1nc(NC(C)C)nc(NC(C)C)n1` stands “inactive”. Turning to `CCOC(=O)COc1cc(-c2nn(C)c(OC(F)F)c2Cl)c(F)cc1Cl`, the molecule was classed as inactive. The same measure, in the same setting: under `CCOP(=S)(OCC)Oc1ccc2c(C)c(Cl)c(=O)oc2c1` stands “inactive”; under `O=c1ccc(=O)[nH][nH]1`, “inactive”. Still for that read-out and setting: the entry for `CCOP(=S)(OCC)Oc1cc(C)nc(C(C)C)n1` is “inactive”.

Take `C#CCC1=C(C)C(OC(=O)C2C(C=C(C)C)C2(C)C)CC1=O` (stereo not given): the AC50 was 72.1 µM (active).

On to `CCC(=NOC/C=C/Cl)C1=C(O)CC(C2CCOCC2)CC1=O` (stereo not given), for which the outcome was inactive. On the same count and under the same terms, under `Nc1nc(N)nc(NC2CC2)n1` stands “inactive”; under `CNc1cnn(-c2cccc(C(F)(F)F)c2)c(=O)c1Cl`, “inactive”. The same measure, in the same setting: the entry for `CC(COc1ccc(Oc2ccccc2)cc1)Oc1ccccn1` (stereo not given) is “inactive”. Take `FC(F)C(F)(F)OCC(Cn1cncn1)c1ccc(Cl)cc1Cl` (stereo not given): the concentration at half-maximal activity (AC50) was 78.8 µM (active). As for `COP(=O)(OC)OC(Br)C(Cl)(Cl)Br` (stereo not given), the outcome was inactive. On the same count and under the same terms, under `COP(=O)(OC)SCn1c(=O)oc2cc(Cl)cnc21` stands “inactive”. Still for that read-out and setting: under `CCOP(=O)(SC(C)CC)N1CCSC1=O` (stereo not given) stands “inactive”.

On to `CON=C(C(=O)OC)c1ccccc1CON=C(C)c1cccc(C(F)(F)F)c1`, for which the outcome was inactive. Still for that read-out and setting: under `COP(=O)(NC(C)=O)SC` (stereo not given) stands “inactive”; under `Cc1nn(-c2cc(NS(C)(=O)=O)c(Cl)cc2Cl)c(=O)n1C(F)F`, “inactive”; under `CCOP(=S)(OCC)Oc1ccc([N+](=O)[O-])cc1`, “inactive”. Same read-out and setting: the entry for `CCCCN(CC)c1c([N+](=O)[O-])cc(C(F)(F)F)cc1[N+](=O)[O-]` is “inactive”; for `CCOP(=O)(NC(C)C)Oc1ccc(SC)c(C)c1` (stereo not given) it is “inactive”; for `CC(C)N(C(=O)SCC(Cl)=C(Cl)Cl)C(C)C` it is “inactive”.

For `CSc1nnc(C(C)(C)C)c(=O)n1N`, the call was inactive.

Consider `CNC(=O)ON=C(SC)C(=O)N(C)C`, for which the molecule was classed as inactive. The same measure, in the same setting: the entry for `COP(=O)(OC)C(O)C(Cl)(Cl)Cl` (stereo not given) is “inactive”; for `CCC(=O)Nc1ccc(Cl)c(Cl)c1` it is “inactive”. The same measure, in the same setting: the entry for `C[N+]1(C)CCCCC1` is “inactive”.

On to `Cc1cc(C2CC2)nc(Nc2ccccc2)n1`, for which the AC50 was 50 µM (active).

As to `C=C(C)[C@H]1Cc2c(ccc3c2O[C@@H]2COc4cc(OC)c(OC)cc4[C@@H]2C3=O)O1`, the molecule was called inactive.

As to `CC1=NNC(=O)N(/N=C/c2cccnc2)C1`, the result was inactive. On the same count and under the same terms, under `CCOP(=S)(OCC)OC(Cl)C(Cl)(Cl)Cl` (stereo not given) stands “inactive”.

`O=[N+]([O-])c1cc(C(F)(F)F)c(Cl)c([N+](=O)[O-])c1Nc1ncc(C(F)(F)F)cc1Cl`: the AC50 was 6.88 µM (active) and the outcome was inactive. In the case of `CN1COCN(Cc2cnc(Cl)s2)C1=N[N+](=O)[O-]`, the molecule was called inactive. As to `COc1ccc(C(=CC(=O)N2CCOCC2)c2ccc(Cl)cc2)cc1OC`, the call was inactive. The same measure, in the same setting: the entry for `CC(=NC#N)N(C)Cc1ccc(Cl)nc1` is “inactive”.
